# Measurements from the supplement of paper PMC8728848.
# This excerpt belongs to a sample that is enriched for the strongest signals.
# B1: AAA (Anguilla anguilla), Q7SIC1 (protein)
# chain: VIPEGYTQENVAVRGKATQSAQLRGEHAANSEASNAIDGNRDSNFYHGSCTHSSGQANPWWRVDLLQVYTITSVTITNRGDCCGERISGAEINIGQHLASNGVNNPECSVIGSMATGETKTFHCPAPMIGRYVVTYLPTSESLHLCEVEVNVDKPAAA
# Tests used:
# Assay in all cases: glycan array binding signal (z-score within array); higher = stronger binding
# Conditions in all cases: glycan notation: IUPAC condensed, linker removed
# [1] = biological target: Fuc(a1-2)Gal(b1-3)GalNAc(a1-3)[Fuc(a1-2)]Gal(b1-4)Glc
# Procedure, shortened: (§1)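 The Consortium for Functional Glycomics database supplied 3228 glycan arrays, of which those lacking an available protein sequence were dropped. The binding signal, a within-array Z-score, was averaged across arrays of the same protein sequence and across linkers. Negative scores can be read as non-binding.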
# [2] = biological target: Fuc(a1-2)Gal(b1-3)GalNAc(b1-4)[Neu5Ac(a2-3)]Gal(b1-4)Glc
# Procedure, shortened: as §1
# [3] = biological target: Fuc(a1-2)Gal(b1-3)GlcNAc(b1-3)Gal(b1-4)Glc
# Procedure, shortened: as §1
# [4] = biological target: Fuc(a1-2)Gal(b1-4)GlcNAc(b1-3)[Fuc(a1-2)Gal(b1-4)GlcNAc(b1-6)]GalNAc
# Procedure, shortened: as §1
# [5] = biological target: Fuc(a1-2)Gal(b1-4)GlcNAc(b1-6)GalNAc
# Procedure, shortened: as §1
# [6] = biological target: Fuc(a1-2)Gal(b1-4)[Fuc(a1-3)]GalNAc(b1-3)Gal(b1-4)[Fuc(a1-3)]GlcNAc
# Procedure, shortened: as §1
# Fuc(a1-2)GlcNAc = biological target: Fuc(a1-2)GlcNAc
# Procedure, shortened: as §1
# [7] = biological target: Fuc(a1-2)[Gal(a1-3)]Gal(b1-3)GlcNAc
# Procedure, shortened: as §1
# [8] = biological target: Fuc(a1-2)[Gal(a1-3)]Gal(b1-4)Glc
# Procedure, shortened: as §1
# Gal(a1-3)Gal(b1-4)GlcNAc = biological target: Gal(a1-3)Gal(b1-4)GlcNAc
# Procedure, shortened: as §1
# Gal(a1-6)Glc = biological target: Gal(a1-6)Glc
# Procedure, shortened: as §1
# [9] = biological target: Gal(b1-3)GalNAc(a1-3)[Fuc(a1-2)]Gal(b1-4)Glc
# Procedure, shortened: as §1
# [10] = biological target: Gal(b1-3)GalNAc(b1-3)Gal(b1-4)Glc
# Procedure, shortened: as §1
# [11] = biological target: Gal(b1-3)[Fuc(a1-4)]GlcNAc(b1-3)Gal(b1-3)[Fuc(a1-4)]GlcNAc
# Procedure, shortened: as §1
# [12] = biological target: Gal(b1-3)[Fuc(a1-4)]GlcNAc(b1-6)GalNAc
# Procedure, shortened: as §1
# [13] = biological target: Gal(b1-4)GlcNAc(b1-2)Man(a1-3)[GlcNAc(b1-4)][Gal(b1-4)GlcNAc(b1-2)Man(a1-6)]Man(b1-4)GlcNAc(b1-4)GlcNAc
# Procedure, shortened: as §1
# [14] = biological target: Gal(b1-4)GlcNAc(b1-2)Man(a1-6)Man(b1-4)GlcNAc(b1-4)GlcNAc
# Procedure, shortened: as §1
# [15] = biological target: Gal(b1-4)GlcNAc(b1-3)Gal(b1-4)GlcNAc(b1-3)Gal(b1-4)GlcNAc(b1-3)Gal(b1-4)GlcNAc(b1-3)Gal(b1-4)GlcNAc(b1-2)Man(a1-3)[Gal(b1-4)GlcNAc(b1-3)Gal(b1-4)GlcNAc(b1-3)Gal(b1-4)GlcNAc(b1-3)Gal(b1-4)GlcNAc(b1-3)Gal(b1-4)GlcNAc(b1-2)Man(a1-6)]Man(b1-4)GlcNAc(b1-4)[Fuc(a1-6)]GlcNAc
# Procedure, shortened: as §1
# [16] = biological target: Gal(b1-4)GlcNAc(b1-3)Gal(b1-4)GlcNAc(b1-3)[Gal(b1-4)GlcNAc(b1-3)Gal(b1-4)GlcNAc(b1-6)]GalNAc
# Procedure, shortened: as §1
# Gal3S(b1-4)Glc = biological target: Gal3S(b1-4)Glc
# Procedure, shortened: as §1
# [17] = biological target: Gal3S(b1-4)[Fuc(a1-3)]GlcNAc
# Procedure, shortened: as §1
# [18] = biological target: Gal3S(b1-4)[Fuc(a1-3)]GlcNAc6S
# Procedure, shortened: as §1
# Gal3S6S(b1-4)GlcNAc6S = biological target: Gal3S6S(b1-4)GlcNAc6S
# Procedure, shortened: as §1
# Gal6S(b1-4)GlcNAc6S = biological target: Gal6S(b1-4)GlcNAc6S
# Procedure, shortened: as §1
# GalNAc(b1-3)GalNAc = biological target: GalNAc(b1-3)GalNAc
# Procedure, shortened: as §1
# GalNAc(b1-4)Gal(b1-4)Glc = biological target: GalNAc(b1-4)Gal(b1-4)Glc
# Procedure, shortened: as §1
# GalNAc(b1-4)GlcNAc = biological target: GalNAc(b1-4)GlcNAc
# Procedure, shortened: as §1
# [19] = biological target: GalNAc(b1-4)GlcNAc(b1-3)GalNAc(b1-4)GlcNAc
# Procedure, shortened: as §1
# [20] = biological target: GlcA3S(b1-3)Gal(b1-4)GlcNAc(b1-3)Gal(b1-4)Glc
# Procedure, shortened: as §1
# [21] = biological target: GlcNAc(a1-4)Gal(b1-4)GlcNAc
# Procedure, shortened: as §1
binder,measurement,setting,value
B1,glycan array binding signal (z-score),[1],-0.257
same,glycan array binding signal (z-score),[2],-0.193
same,glycan array binding signal (z-score),[3],-0.189
same,glycan array binding signal (z-score),[4],-0.001
same,glycan array binding signal (z-score),[5],0.002
same,glycan array binding signal (z-score),[6],-0.583
same,glycan array binding signal (z-score),Fuc(a1-2)GlcNAc,8.41
same,glycan array binding signal (z-score),[7],0.046
same,glycan array binding signal (z-score),[8],-0.037
same,glycan array binding signal (z-score),Gal(a1-3)Gal(b1-4)GlcNAc,-0.169
same,glycan array binding signal (z-score),Gal(a1-6)Glc,-0.097
same,glycan array binding signal (z-score),[9],-0.279
same,glycan array binding signal (z-score),[10],0.237
same,glycan array binding signal (z-score),[11],0.164
same,glycan array binding signal (z-score),[12],-0.081
same,glycan array binding signal (z-score),[13],-0.238
same,glycan array binding signal (z-score),[14],-0.168
same,glycan array binding signal (z-score),[15],-0.123
same,glycan array binding signal (z-score),[16],1.43
same,glycan array binding signal (z-score),Gal3S(b1-4)Glc,-0.117
same,glycan array binding signal (z-score),[17],-0.194
same,glycan array binding signal (z-score),[18],-0.154
same,glycan array binding signal (z-score),Gal3S6S(b1-4)GlcNAc6S,-0.044
same,glycan array binding signal (z-score),Gal6S(b1-4)GlcNAc6S,-0.292
same,glycan array binding signal (z-score),GalNAc(b1-3)GalNAc,-0.16
same,glycan array binding signal (z-score),GalNAc(b1-4)Gal(b1-4)Glc,-0.076
same,glycan array binding signal (z-score),GalNAc(b1-4)GlcNAc,1.89
same,glycan array binding signal (z-score),[19],3.34
same,glycan array binding signal (z-score),[20],-0.136
same,glycan array binding signal (z-score),[21],2.3
